Source: PMC7862700, “An all-to-all approach to the identification of sequence-specific readers for epigenetic DNA modifications on cytosine”

How the values were obtained:
Assay in all cases: DAPPL (digital affinity profiling via proximity ligation, sequencing); 10 mM Tris-HCl pH 7.5, 50 mM NaCl, 1 mM DTT, 4% glycerol, room temperature, 30 min; GST-TFs on glutathione beads, 16-mer random dsDNA library, 0.1% formaldehyde crosslink after washing; high values mean tight binding
FLI1 = target: T1, FLI1 (Homo sapiens, UniProt Q01543 1-452); conditions: protein: recombinant; tags: N-terminal GST; dsDNA, one strand shown
T1 sequence: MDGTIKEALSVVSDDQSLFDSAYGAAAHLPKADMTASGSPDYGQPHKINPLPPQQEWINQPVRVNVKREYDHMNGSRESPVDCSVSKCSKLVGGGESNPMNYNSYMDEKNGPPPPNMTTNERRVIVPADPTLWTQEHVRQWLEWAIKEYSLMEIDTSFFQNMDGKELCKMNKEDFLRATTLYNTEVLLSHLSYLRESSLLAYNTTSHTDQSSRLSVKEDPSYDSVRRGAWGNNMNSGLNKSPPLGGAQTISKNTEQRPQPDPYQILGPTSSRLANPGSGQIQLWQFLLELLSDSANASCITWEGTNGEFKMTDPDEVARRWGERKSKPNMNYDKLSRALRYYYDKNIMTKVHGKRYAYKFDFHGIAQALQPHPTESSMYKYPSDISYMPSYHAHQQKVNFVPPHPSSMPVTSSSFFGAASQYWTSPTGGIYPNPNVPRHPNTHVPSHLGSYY
Outline: (§1)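 Human transcription factors were made in yeast as GST fusions, captured on glutathione beads and barcoded with DNA. With a tag-only sample included, the pool was incubated with 200 nmole of a random double-stranded 16-mer DNA library in Tris/NaCl/DTT/glycerol buffer at room temperature for 30 min, then crosslinked with 0.1% formaldehyde after washing, ligated by proximity, amplified and sequenced. For binding signal, each hexamer's read frequency for a factor is divided by its frequency for the tag-only sample.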

ELK1 = target: T2, ELK1 (Homo sapiens, UniProt P19419 1-428); conditions: protein: recombinant; tags: N-terminal GST; dsDNA, one strand shown
T2 sequence: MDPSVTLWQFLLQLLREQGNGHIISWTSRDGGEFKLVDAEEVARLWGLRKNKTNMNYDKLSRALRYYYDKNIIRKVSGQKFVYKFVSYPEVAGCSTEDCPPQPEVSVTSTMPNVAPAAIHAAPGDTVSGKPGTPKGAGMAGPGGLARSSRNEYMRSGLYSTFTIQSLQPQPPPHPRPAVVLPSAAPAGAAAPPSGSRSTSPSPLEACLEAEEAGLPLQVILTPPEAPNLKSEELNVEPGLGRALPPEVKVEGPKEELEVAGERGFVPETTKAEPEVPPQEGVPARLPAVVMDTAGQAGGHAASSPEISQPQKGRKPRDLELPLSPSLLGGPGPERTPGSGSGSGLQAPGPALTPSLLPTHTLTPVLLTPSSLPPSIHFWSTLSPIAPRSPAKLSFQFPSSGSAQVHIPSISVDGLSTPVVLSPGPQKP
Outline: as §1

GABPA = target: T3, GABPA (Homo sapiens, UniProt Q06546 1-454); conditions: protein: recombinant; tags: N-terminal GST; dsDNA, one strand shown
T3 sequence: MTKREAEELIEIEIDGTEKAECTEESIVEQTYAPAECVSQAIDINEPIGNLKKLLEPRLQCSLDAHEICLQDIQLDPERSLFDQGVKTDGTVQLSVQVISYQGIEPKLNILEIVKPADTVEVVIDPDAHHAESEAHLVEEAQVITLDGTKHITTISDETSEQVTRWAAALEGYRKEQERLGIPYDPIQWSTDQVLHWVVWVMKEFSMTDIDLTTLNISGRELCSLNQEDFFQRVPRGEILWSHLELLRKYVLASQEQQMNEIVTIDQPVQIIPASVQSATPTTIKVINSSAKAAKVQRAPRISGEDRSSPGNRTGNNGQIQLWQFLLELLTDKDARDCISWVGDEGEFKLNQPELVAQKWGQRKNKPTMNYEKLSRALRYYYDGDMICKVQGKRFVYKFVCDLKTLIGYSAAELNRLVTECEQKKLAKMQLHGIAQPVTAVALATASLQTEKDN
Outline: as §1

ELF1 = ELF1 (Homo sapiens, UniProt P32519 1-619); conditions: protein: recombinant; tags: N-terminal GST; dsDNA, one strand shown
Outline: as §1

EHF = target: T4, EHF (Homo sapiens, UniProt Q9NZC4 1-300); conditions: protein: recombinant; tags: N-terminal GST; dsDNA, one strand shown
T4 sequence: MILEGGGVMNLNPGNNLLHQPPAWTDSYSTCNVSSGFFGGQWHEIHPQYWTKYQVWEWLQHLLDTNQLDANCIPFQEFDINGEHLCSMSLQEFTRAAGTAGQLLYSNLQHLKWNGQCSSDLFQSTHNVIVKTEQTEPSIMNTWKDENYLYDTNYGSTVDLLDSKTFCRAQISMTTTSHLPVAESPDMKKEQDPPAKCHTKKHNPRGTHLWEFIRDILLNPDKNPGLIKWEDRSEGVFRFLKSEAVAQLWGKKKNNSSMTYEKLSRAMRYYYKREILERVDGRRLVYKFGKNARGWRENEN
Outline: as §1

SPIB = SPIB (Homo sapiens, UniProt Q01892 1-262); conditions: protein: recombinant; tags: N-terminal GST; dsDNA, one strand shown
Outline: as §1

ELK3 = target: T5, ELK3 (Homo sapiens, UniProt P41970 1-407); conditions: protein: recombinant; tags: N-terminal GST; dsDNA, one strand shown
T5 sequence: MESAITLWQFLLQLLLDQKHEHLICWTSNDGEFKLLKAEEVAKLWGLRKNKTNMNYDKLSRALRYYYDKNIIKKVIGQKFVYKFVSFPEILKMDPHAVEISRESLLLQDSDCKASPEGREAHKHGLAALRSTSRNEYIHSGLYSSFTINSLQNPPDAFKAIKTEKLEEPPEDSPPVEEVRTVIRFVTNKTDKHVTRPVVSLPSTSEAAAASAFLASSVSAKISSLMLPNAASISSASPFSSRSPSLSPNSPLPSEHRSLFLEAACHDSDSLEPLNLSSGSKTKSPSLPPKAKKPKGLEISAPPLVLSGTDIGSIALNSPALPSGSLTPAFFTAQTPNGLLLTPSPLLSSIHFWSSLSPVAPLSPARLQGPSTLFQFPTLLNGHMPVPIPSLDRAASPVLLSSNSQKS
Outline: as §1

HSF1 = HSF1 (Homo sapiens, UniProt Q00613 1-529); conditions: protein: recombinant; tags: N-terminal GST; chain copies: 3; dsDNA, one strand shown
Outline: as §1

ELK4 = target: T6, ELK4 (Homo sapiens, UniProt P28324-2 1-405); conditions: protein: recombinant; tags: N-terminal GST; dsDNA, one strand shown
T6 sequence: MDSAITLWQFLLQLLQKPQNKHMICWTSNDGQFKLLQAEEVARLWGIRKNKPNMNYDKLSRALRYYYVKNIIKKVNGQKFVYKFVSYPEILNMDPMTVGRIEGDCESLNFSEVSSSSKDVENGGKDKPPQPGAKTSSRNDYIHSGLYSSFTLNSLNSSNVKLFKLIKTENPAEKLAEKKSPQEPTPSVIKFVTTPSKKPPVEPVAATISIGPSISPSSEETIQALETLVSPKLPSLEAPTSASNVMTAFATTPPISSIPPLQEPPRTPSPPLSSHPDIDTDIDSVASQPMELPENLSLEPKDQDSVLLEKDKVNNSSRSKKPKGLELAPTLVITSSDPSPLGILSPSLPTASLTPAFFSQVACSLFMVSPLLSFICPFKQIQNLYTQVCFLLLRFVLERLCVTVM
Outline: as §1

ETV2 = target: T7, ETV2 (Homo sapiens, UniProt O00321 1-342); conditions: protein: recombinant; tags: N-terminal GST; dsDNA, one strand shown
T7 sequence: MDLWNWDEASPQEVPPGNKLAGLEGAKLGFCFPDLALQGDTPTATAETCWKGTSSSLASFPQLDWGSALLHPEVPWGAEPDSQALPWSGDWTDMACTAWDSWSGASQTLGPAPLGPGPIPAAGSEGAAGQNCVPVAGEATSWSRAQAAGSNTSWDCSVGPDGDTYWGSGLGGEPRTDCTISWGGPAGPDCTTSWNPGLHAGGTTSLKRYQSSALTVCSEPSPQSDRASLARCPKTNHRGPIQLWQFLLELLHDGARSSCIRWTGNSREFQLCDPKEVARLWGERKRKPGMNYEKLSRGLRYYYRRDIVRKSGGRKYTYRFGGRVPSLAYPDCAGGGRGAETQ
Outline: as §1

ERF = target: T8, ERF (Homo sapiens, UniProt P50548 1-548); conditions: protein: recombinant; tags: N-terminal GST; dsDNA, one strand shown
T8 sequence: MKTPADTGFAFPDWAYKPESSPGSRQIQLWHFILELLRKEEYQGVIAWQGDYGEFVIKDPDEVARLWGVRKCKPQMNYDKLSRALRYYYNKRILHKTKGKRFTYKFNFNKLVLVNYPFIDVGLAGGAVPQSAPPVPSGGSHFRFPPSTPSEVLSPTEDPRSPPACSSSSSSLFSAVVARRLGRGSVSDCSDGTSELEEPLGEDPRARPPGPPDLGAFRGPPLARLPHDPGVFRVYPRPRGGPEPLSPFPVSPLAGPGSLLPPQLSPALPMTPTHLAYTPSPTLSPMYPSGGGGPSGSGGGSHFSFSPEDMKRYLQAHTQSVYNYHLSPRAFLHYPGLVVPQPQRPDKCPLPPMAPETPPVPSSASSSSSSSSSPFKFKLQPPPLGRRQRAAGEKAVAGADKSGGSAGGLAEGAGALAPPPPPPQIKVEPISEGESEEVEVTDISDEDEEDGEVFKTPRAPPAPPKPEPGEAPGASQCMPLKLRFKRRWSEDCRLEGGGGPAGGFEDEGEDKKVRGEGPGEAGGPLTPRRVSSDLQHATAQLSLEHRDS
Outline: as §1

ETV3L = target: T9, ETV3L (Homo sapiens, UniProt Q6ZN32 1-361); conditions: protein: recombinant; tags: N-terminal GST; dsDNA, one strand shown
T9 sequence: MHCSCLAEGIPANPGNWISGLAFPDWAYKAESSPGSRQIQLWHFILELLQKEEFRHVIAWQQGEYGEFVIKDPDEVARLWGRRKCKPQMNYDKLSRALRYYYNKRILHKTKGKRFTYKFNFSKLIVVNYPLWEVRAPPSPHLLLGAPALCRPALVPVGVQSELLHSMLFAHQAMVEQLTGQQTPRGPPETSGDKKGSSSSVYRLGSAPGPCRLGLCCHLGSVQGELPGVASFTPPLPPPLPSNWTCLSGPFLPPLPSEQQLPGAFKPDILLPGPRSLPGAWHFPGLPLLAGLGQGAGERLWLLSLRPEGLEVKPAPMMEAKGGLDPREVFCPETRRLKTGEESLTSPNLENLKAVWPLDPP
Outline: as §1

ETS2 = target: T10, ETS2 (Homo sapiens, UniProt P15036 1-469); conditions: protein: recombinant; tags: N-terminal GST; dsDNA, one strand shown
T10 sequence: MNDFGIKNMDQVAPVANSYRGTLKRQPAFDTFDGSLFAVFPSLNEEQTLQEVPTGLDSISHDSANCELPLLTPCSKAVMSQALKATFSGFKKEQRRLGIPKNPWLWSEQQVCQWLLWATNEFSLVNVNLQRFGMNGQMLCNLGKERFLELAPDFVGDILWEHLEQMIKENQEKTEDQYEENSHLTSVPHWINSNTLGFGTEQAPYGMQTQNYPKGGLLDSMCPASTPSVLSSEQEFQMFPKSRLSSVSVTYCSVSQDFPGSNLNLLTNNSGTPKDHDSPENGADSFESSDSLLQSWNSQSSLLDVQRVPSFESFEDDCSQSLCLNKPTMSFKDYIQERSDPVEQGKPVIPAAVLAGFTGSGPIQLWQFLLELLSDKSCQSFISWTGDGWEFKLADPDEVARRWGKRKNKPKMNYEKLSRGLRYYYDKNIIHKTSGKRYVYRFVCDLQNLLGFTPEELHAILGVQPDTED
Outline: as §1

ETV7 = target: T11, ETV7 (Homo sapiens, UniProt Q9Y603 1-341); conditions: protein: recombinant; tags: N-terminal GST; dsDNA, one strand shown
T11 sequence: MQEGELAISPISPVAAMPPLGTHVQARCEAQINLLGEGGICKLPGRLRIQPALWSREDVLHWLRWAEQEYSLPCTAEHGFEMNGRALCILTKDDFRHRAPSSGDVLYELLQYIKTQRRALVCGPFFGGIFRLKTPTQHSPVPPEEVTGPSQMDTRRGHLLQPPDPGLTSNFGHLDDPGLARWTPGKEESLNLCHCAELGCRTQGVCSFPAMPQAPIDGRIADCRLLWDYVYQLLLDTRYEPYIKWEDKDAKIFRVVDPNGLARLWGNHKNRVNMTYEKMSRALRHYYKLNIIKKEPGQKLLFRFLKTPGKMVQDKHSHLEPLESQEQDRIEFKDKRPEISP
Outline: as §1

ETV6 = ETV6 (Homo sapiens, UniProt P41212 1-452); conditions: protein: recombinant; tags: N-terminal GST; dsDNA, one strand shown
Outline: as §1

Chain of SPIB (Q01892 whole entry): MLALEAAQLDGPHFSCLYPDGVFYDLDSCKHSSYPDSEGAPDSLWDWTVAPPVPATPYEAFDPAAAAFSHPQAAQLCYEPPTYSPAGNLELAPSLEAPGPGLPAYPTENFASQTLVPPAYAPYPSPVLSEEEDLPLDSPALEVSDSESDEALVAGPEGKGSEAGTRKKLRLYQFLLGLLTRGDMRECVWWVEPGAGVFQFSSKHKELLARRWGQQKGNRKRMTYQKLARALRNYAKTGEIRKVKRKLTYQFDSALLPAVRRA
Chain of ETV6 (P41212 whole entry): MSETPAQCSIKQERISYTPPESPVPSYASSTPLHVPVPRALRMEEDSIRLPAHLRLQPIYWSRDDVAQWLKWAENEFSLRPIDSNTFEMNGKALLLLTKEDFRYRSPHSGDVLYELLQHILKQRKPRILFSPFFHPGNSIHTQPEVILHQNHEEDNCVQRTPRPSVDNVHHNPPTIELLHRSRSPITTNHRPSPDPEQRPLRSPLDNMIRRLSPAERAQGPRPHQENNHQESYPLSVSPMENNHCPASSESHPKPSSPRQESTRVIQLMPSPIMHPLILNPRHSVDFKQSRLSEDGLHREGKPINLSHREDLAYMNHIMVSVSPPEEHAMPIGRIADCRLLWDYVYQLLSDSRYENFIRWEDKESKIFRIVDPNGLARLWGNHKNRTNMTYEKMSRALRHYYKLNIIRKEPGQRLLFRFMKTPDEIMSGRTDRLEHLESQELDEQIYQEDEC
Chain of HSF1 (Q00613 whole entry): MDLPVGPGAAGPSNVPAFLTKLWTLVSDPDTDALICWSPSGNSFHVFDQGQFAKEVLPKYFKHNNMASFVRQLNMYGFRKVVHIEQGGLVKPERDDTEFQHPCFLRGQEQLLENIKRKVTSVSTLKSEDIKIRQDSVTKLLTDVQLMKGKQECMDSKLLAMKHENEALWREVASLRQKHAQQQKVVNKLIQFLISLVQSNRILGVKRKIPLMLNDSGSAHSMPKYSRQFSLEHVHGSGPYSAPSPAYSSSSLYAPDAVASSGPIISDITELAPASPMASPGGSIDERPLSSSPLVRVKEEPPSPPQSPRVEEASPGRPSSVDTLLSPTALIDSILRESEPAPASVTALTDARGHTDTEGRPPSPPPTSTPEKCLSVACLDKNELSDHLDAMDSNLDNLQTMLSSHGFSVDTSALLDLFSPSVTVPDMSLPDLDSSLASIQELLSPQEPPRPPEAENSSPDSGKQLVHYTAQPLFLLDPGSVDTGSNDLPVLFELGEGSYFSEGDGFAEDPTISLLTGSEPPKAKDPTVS
Chain of ELF1 (P32519 whole entry): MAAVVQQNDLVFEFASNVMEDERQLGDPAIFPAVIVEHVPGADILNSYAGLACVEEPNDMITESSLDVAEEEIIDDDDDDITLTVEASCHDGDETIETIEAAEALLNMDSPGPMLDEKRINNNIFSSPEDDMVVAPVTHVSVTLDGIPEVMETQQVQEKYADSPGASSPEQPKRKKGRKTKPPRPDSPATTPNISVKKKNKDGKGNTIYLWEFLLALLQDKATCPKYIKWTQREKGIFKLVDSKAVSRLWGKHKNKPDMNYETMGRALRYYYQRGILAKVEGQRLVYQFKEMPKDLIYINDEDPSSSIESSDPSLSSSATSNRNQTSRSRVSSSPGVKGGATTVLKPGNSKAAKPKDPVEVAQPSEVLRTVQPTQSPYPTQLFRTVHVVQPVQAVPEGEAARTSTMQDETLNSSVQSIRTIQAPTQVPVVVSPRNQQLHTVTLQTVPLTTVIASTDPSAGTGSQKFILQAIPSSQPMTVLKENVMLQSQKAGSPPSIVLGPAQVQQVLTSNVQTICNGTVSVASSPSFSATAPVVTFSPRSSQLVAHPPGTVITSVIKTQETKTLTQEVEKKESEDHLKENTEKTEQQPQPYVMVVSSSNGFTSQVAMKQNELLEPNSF

GATTAA was tested, and the binding signal (FLI1) was 1.01 fold enrichment (6-mer frequency, TF over GST control), the binding signal (ELK1) was 1.04 fold enrichment (6-mer frequency, TF over GST control) and the binding signal (GABPA) was 1.04 fold enrichment (6-mer frequency, TF over GST control). The binding signal (ELF1) was 1.02 fold enrichment (6-mer frequency, TF over GST control), the binding signal (EHF) was 1.01 fold enrichment (6-mer frequency, TF over GST control) and the binding signal (SPIB) was 1.02 fold enrichment (6-mer frequency, TF over GST control). For the same sequence, the binding signal (ELK3) was 1.13 fold enrichment (6-mer frequency, TF over GST control), the binding signal (HSF1) was 2.83 fold enrichment (6-mer frequency, TF over GST control) and the binding signal (ELK4) was 1.06 fold enrichment (6-mer frequency, TF over GST control). For the same sequence, the binding signal (ETV2) was 1.11 fold enrichment (6-mer frequency, TF over GST control), the binding signal (ERF) was 1.04 fold enrichment (6-mer frequency, TF over GST control) and the binding signal (ETV3L) was 1.1 fold enrichment (6-mer frequency, TF over GST control). The binding signal (ETS2) was 1.01 fold enrichment (6-mer frequency, TF over GST control), the binding signal (ETV7) was 1.01 fold enrichment (6-mer frequency, TF over GST control) and the binding signal (ETV6) was 1.12 fold enrichment (6-mer frequency, TF over GST control).
